The record followed here is PubChem BioAssay AID588726 (The Scripps Research Institute Molecular Screening Center, 2011).

What is called inhibition is the change of the read-out against control, counted positive when it falls.

Structures are written as SMILES. The campaign covered roughly 360,000 compounds. About 8,200 (2.3%) were called active. This excerpt belongs to a sample that is enriched for actives. Unmarked numbers belong to inactive results. Rule as the data show it: active = inhibition above about 27%; inactive = the rest.

Chain of Fructose-bisphosphate aldolase (Mycobacterium tuberculosis (strain ATCC 25618 / H37Rv)) (P9WQA3 whole entry, looked up): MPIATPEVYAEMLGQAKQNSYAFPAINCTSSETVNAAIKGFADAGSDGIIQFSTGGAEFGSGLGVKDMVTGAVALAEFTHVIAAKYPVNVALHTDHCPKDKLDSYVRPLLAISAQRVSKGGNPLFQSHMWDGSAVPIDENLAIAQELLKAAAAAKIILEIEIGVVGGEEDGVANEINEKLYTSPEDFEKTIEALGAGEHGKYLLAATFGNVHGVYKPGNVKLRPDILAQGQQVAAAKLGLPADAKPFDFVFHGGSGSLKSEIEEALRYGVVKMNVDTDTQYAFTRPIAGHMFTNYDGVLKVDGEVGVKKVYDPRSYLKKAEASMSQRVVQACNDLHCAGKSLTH

This test addresses Fructose-bisphosphate aldolase (Mycobacterium tuberculosis (strain ATCC 25618 / H37Rv)) (UniProt P9WQA3). In words: M. tuberculosis aldolase activity blockers – biochemical, fluorescence, strain H37Rv, primary screen (AID 588726).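 Also: 0% = vehicle and 100% = reference inhibitor.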 The conditions noted are these: purified M. tuberculosis FBA, fluorescence read-out, at 1 µM, active compounds read high.
For `O=C(O)c1ccccc1-c1cccc2nncn12`, the inhibition is 4.68%.

For the compound `Cc1ccc2nc(-c3ccccc3)c(CC3CCCCC3)n2c1`, the inhibition was 3.26%. For the compound `CSCCC(NS(=O)(=O)c1ccc(C)cc1)C(=O)N1CCCC1` (configuration not stated), the inhibition is -1.91%.

For the compound `CCOCCCNC(=O)C(NC(=O)CNC(=O)c1ccccc1)c1ccc(C)cc1` (configuration not stated), the inhibition is -3.14%. With `Cc1cc(=O)oc2c3c(cc(OCC(=O)NCC(O)c4ccccc4)c12)OC(C)(C)CC3` (configuration not stated), the inhibition was 49.2% (active).

`COc1nc(N=C(N)N)nc2c(C)cccc12`: the inhibition is 32.9% (active).

On to `CC1(C)CC(=O)c2cc(OCC(=O)NCC3CCCO3)ccc2O1` (configuration not stated), for which the inhibition was 78.8% (active). `Cc1cccc(C(=O)C(O)(c2ccccc2)C2CCCCC2=O)c1` (configuration not stated): the inhibition was 3.06%.

Take `COC(=O)c1ccc(C2C(Oc3ccccc3C)C(=O)N2CCc2ccc(OC)c(OC)c2)cc1` (configuration not stated): the inhibition was -0.68%. Regarding `Cc1nc2ccccn2c(=O)c1NC(=O)c1cccs1`, the inhibition is 3.76%. Take `CCn1nc(C)cc1C(=O)N1CCCC(C(=O)c2cccc(OC)c2)C1` (configuration not stated): the inhibition is -1.49%. As for `Cc1c(CC(=O)NCC(=O)NCC(=O)O)c(=O)oc2cc3oc4c(c3cc12)CCCC4`, the inhibition was 16.6%. As to `COc1ccc(Br)c2c1C(=O)CC2`, the inhibition is 2.69%. `CCN1CCN(C(=O)Cn2nc(C)n3c(cc4c(OC)cccc43)c2=O)CC1`: the inhibition was 195% (active). In the case of `CC1CCCN(C(=O)c2cc(-c3ccco3)nc3ccccc23)C1` (configuration not stated) it was 114% (active); in that of `Cc1cccc(C(=O)Nc2ccc3c(c2)C(=O)N(CC(C)C)C3=O)c1`, 8.31%. Take `N#CCSc1nn(-c2ccc(F)cc2)c(=S)s1`: the inhibition is 2.99%. With `COc1ccc(NC(=S)NCC2CCN(c3ccc(OC)cc3)C2)cc1` (configuration not stated), the inhibition is -3.11%. On to `CCN(C(=O)c1cc([N+](=O)[O-])ccc1NCc1cccnc1)c1ccccc1`, for which the inhibition is 2.57%. Next, `Cc1ccc(N2C(=O)C3N=NN(CC(=O)N4N=C(c5cccc6ccccc56)CC4c4ccccc4)C3C2=O)cc1` (configuration not stated): 11.4%; `CCN(CC)S(=O)(=O)c1ccc(N2CC(C(=O)NCc3cccnc3)CC2=O)cc1` (configuration not stated): 1.11%; `CCOC(=O)C1(Cc2ccc(Cl)cc2)CCN(C(=O)C2=NNC(=O)CC2)CC1`: -6.86%. For the compound `COc1ccc(C(=O)OCc2cc(=O)n3ccsc3n2)cc1F`, the inhibition is -2.01%. In the case of `CC(=O)Nc1ccc(S(=O)(=O)NCC(=O)OCc2cc(=O)oc3ccc4ccccc4c23)cc1` it was 124% (active); in that of `Cc1ccc(C(=O)NC2CCN(C(=O)Nc3ccccc3Cl)CC2)cc1`, -1.09%. In the case of `Cc1cc(C(=O)N2CCN(c3ccccn3)CC2)c(C)o1` it was 9.35%; in that of `COc1ccc(N2CCN(C(=O)CSc3nnc4ncccn34)CC2)cc1`, -2.52%.
